Hit rate of the full screen: of about 69,000 compounds, about 8,600 (12%) showed an effect of 50% or more. The list comes from a sample in which strong results are over-represented; it also holds similar structures and randomly drawn compounds.
System: Plasmodium berghei
Assay: Screen against P. berghei liver stage (PbLuc), transformed with Luciferase, at 10uM
Type: functional, HepG2
Details: tested at 10 uM

Row | Structure (SMILES) | INHIBITION [%]
1 | CN(Cc1ccco1)Cc1ccccc1CNC(=O)c1cnc[nH]1 | 69.3
2 | Cn1cc(CN2CC[C@]3(C[C@H](Oc4ccccn4)CO3)C2)cn1 | 51.4
3 | COCCN(C)C[C@@H]1CN(C(=O)c2cccc(C(F)(F)F)c2)C[C@@H]1CO | 23.5
4 | CS(=O)(=O)N1CC[C@H]2O[C@H](C(=O)NCCc3ccccn3)CC[C@H]21 | 54.7
5 | CC(C)c1nccn1C1CCCN(C(=O)c2cc(C3CC3)on2)C1 (configuration not stated) | 48.4
6 | CC(C1CCN(Cc2c(Cl)ccc(O)c2Cl)CC1)N1CCN(C)CC1 (configuration not stated) | 21.145
7 | CC(=O)N1C[C@@H](c2ccsc2)[C@@H]2CN(Cc3cccc(Cl)c3)CC[C@@H]21 | 65.5
8 | O=S(=O)(c1ccccc1Cl)N1CCCC(c2ncc[nH]2)C1 (configuration not stated) | 21.6
9 | CCn1cc(NC(=O)C2CCN(CC(=O)NC(C)(C)CC)CC2)cn1 | 10
10 | Cc1nccn1CC1CCCN(S(=O)(=O)c2cnn(C)c2)C1 (configuration not stated) | 42.5
11 | CCc1nnc2n1CCN(CC(=O)Nc1cc(C)nn1C)C2 | 45.6
12 | O=C(C1CCOC1)N1C[C@H]2CN(Cc3ccncc3)C(=O)[C@H]2C1 (some centres not stated) | -22.2
13 | CC1c2ncc(Cn3cccn3)n2CCN1c1ncccn1 (configuration not stated) | 23.1
14 | Cc1ccc(CN(C)C(=O)CN2CCCCC2Cn2cncn2)o1 (configuration not stated) | 40.5
15 | CC(=O)Nc1nc(C(=O)NCc2ccnc(N3CCCC3)c2)cs1 | 9.14
16 | Cc1cc2c(cc1Cl)C=CC1(CCN(CC(=O)N3CCCC3)CC1)O2 | 85.5
17 | Cc1c[nH]c(CN2CCOC(c3ccc(Cl)cc3)C2)c(C)c1=O (configuration not stated) | 79.3
18 | O=C(Cc1ccccc1Cl)Nc1cc(N2CCCC2)ncn1 | -12.1
19 | COCCOc1ccc(CNc2nc3ccccc3nc2N)cn1 | 80.9
20 | CCc1cc(N(C)Cc2ccno2)n2nc(C)c(C)c2n1 | -2.73
21 | Cc1cc(O)nc(C2CCCN(Cc3ccncc3)C2)n1 (configuration not stated) | 27.3
22 | CSCc1noc(-c2ccc(C)c(N3CCNC3=O)c2)n1 | 9.52
23 | Cc1ocnc1C(=O)N(C)[C@@H]1CC[C@@H](Oc2ccccc2)[C@@H]1O | 16.2

Row | Structure (SMILES) | INHIBITION [%]
24 | Oc1ccc(-c2c(-c3ccccc3)ncn2C[C@H]2CCCN2)cc1 | -9.17
25 | CC(C)(C)c1cc(NC(=O)CN2CCCC2Cn2cncn2)on1 (configuration not stated) | 9.41
26 | C=C1C(C)(C)[C@@H]2CC[C@]1(C(=O)N1CCC(n3cc(CCO)nn3)CC1)C2 | -10.9
27 | O=C(Cc1cccs1)N1Cc2nc(CN3CCCC3)oc2C1 | 30.5
28 | CC(C)c1nc(C2CCCN2CCOCC2CC2)no1 (configuration not stated) | 12.3
29 | CCOC(=O)COc1cccc(NC(=O)C2COCCO2)c1 (configuration not stated) | 8.24
30 | O=C(NCc1ccccn1)[C@@H]1CC[C@@H]2[C@@H](CCN2c2ncc(F)cn2)O1 | 40.4
31 | Cc1cccc(C(=O)N2CCCCC2c2nc(C)cs2)n1 (configuration not stated) | -21.9
32 | Cn1ccc(NC(=O)NC2CCCN(c3ccccc3Cl)C2=O)n1 (configuration not stated) | 74
33 | O=C(C[S+]([O-])Cc1ccc(F)cc1Cl)N1CCc2sccc2C1 (configuration not stated) | -3.96
34 | CCCc1cnc(C)nc1N1CCC(Cn2cc(CO)nn2)CC1 | 50.2
35 | Cc1ccc(S(=O)(=O)N2CCC(Oc3ccccn3)CC2)c(C)c1 | 78.2
36 | Cc1cccc(NC(=O)Cc2cnc3n(C)c(=O)[nH]c(=O)n23)c1 | 27.5
37 | Cn1cc(C2=NOC(C(=O)NC3(c4ccccc4F)CCCC3)C2)cn1 (configuration not stated) | 45.6
38 | Cc1nc(C)c(C(=O)NCCNc2ncccn2)s1 | 38.8
39 | CCN1CCC2(CC1)CC(COC)N(Cc1csc(C)n1)C2 (configuration not stated) | 8.85
40 | Cc1cc(N2CCC(Cc3cccnc3)CC2)ncn1 | 39.7
41 | CCc1nc(C2CCCN2Cc2nnc(Cc3ccccc3)o2)no1 (configuration not stated) | 5.97
42 | COc1ccc2c(=O)n(CC3CC3)ccc2c1OC | 6.28
43 | CCCNC(=O)c1nc2c(o1)CN(C(C)=O)C2 | -0.388
44 | CC(C)(C)Cc1noc2ncc(C(=O)N3CCC3)cc12 | 29
45 | Cn1ccnc1CN1CCN2C[C@H](Oc3ccccc3)C[C@H]2C1 | 39.8
46 | N#Cc1ccc(CNC(=O)NCCC(=O)NC2CCCC2)c(F)c1 | 17.1

Row | Structure (SMILES) | INHIBITION [%]
47 | CCOCC(=O)NC1(c2cccc(Br)c2)CC1 | 45.1
48 | Cc1cccc(-n2ncc3c2CCCC3NCC(C)(C)CO)c1C (configuration not stated) | 58.5
49 | NC(=O)[C@@H]1CCCN1C(=O)c1cn(C/C=C/c2ccccc2)nn1 | 57.1
50 | c1cncc(-c2noc(CN3CCCCC3Cn3cccn3)n2)c1 (configuration not stated) | 33.8
51 | O=C(O)C1(n2ccc(-c3ccco3)n2)CCN(Cc2ccccn2)CC1 | 4.1
52 | CN1CCN(Cc2cn3c(n2)CN(C(=O)c2ccccn2)CC3)CC1 | 25.1
53 | O=C(c1cncnc1)N1CCCC(c2nccs2)C1 (configuration not stated) | 13.54
54 | Cc1n[nH]c(C)c1-c1cnc(CC2CCN(C(C)C)CC2)cn1 | 23.2
55 | Cc1cnc(N2CCN(C)CC2)nc1-c1ccnn1C | 16.3
56 | Cc1c(C(=O)NC2CCCOc3cc(Cl)ccc32)cnn1C (configuration not stated) | -25.8
57 | CNC(=O)[C@@]12CCO[C@@H]1CCN(Cc1ccc3c(c1)OCO3)C2 | 3.69
58 | Cc1noc(C)c1S(=O)(=O)N1CCC(Oc2ccccn2)CC1 | 45.7
59 | CC(O)CNc1ccc(C#N)cc1C(F)(F)F (configuration not stated) | 50.8
60 | CN(Cc1ccccn1)C1COC2(CCN(Cc3cccnc3)CC2)C1 (configuration not stated) | 38.1
61 | CC[C@@H](CO)NC(=O)c1cccc(CCC(C)(C)O)c1 | 5.78
62 | CCc1cnc(N2CC[C@H]3[C@@H]2CCC(=O)N3c2ccccc2)nc1 | 33.5
63 | O=C(NCC1(COc2cnccn2)C[C@@H](O)[C@@H](O)C1)C1CCOCC1 (some centres not stated) | -0.813
64 | Cc1nc(CN(C)C2CCN(CCCOc3ccccc3)C2)no1 (configuration not stated) | 31.9
65 | Cc1cccc(CN2C(=O)CO[C@@H]3CN(Cc4nccn4C)C[C@H]32)c1 | 36.1
66 | O=C(Nc1ccccc1F)N1CCN(Cc2noc(C3CC3)n2)CC1 | 11.8
67 | O=C(CCN1C[C@@H]2CC[C@H]1CN(c1ncccn1)C2)NCc1ccco1 | 6.67

Reference: ChEMBL document CHEMBL4513216, “Probing the Open Global Health Chemical Diversity Library for Multistage-Active Starting Points for Next-Generation Antimalarials” (ACS Infect Dis, 2020)
